A number with no mark means an inactive call. Inconclusive results are not listed. A call without a number means that no potency is given here. Calls of active or inactive are those of the source. The call rests on the fitted dose curve; in most records, active means well fitted curve in the direction sought with a large enough effect; inconclusive means small, poorly fitted or top-dose-only effect, or another doubt; inactive means no such curve, though single readings can be large; an effect the other way counts as inactive or inconclusive.
Key:
[1] = target: Glutathione peroxidase 1 (Homo sapiens) (UniProt P07203); assay: Primary qHTS Assay for Inhibitors of Recombinant Selenoprotein Glutathione Peroxidase 1 (GPX1) (AID 1845191); further: nearly all actives have a fitted effect of over 65% in size
Outline: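 GPX1 10 nM, GR 100 nM, GSH 1 mM, NADPH 0.5 mM, CHP 0.5 mM (final). 30-min cpd preincubation, RT. Ex340/Em450 read t=0, t=15 min.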

[2] = target: Phospholipid hydroperoxide glutathione peroxidase GPX4 (Homo sapiens) (UniProt P36969); assay: Primary qHTS Assay for Inhibitors of Recombinant Selenoprotein Glutathione Peroxidase 4 (GPX4) (AID 1845192); further: nearly all actives have a fitted effect of over 65% in size; on activity change, negative = inhibition: series mostly up to about 50 µM
Outline: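 qHTS, GR-coupled: GPX4 200 nM + cpd 30 min RT → GSH 1 mM, NADPH 0.5 mM, GR 100 nM → CHP 0.5 mM start; fluor 340/450 at t0 and t15 min; no-enzyme wells as control.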

[3] = target: Luciferin 4-monooxygenase (Photinus pyralis) (UniProt P08659); assay: Primary firefly luciferase (FLuc) qHTS assay for identification of artifact compounds. (AID 1845220); further: nearly all actives have a fitted effect of over 60% in size; on activity change, negative = inhibition: series mostly up to about 54 µM
Outline: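 qHTS, 15 min compound preincubation with substrate (10 uM luciferin, 10 uM ATP) at RT, then 10 nM FLuc; 5 min; luminescence; % inhibition vs no-enzyme/DMSO controls, 4-parameter Hill fit.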

[4] = Primary fluorescence-based thiol-reactive (MSTI) qHTS assay for identification of artifact compounds. (AID 1845221); further: nearly all actives have a fitted effect of over 65% in size; further: potency means the concentration at half of the fitted maximal effect;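 on activity change, negative = thiol reactive: series mostly up to about 54 µM; thiol-reactive compounds lower the probe fluorescence signal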
Outline: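 One-hour, room-temperature, dark incubation of compound with 4 uM MSTI in PBS (pH 7.4, 2% DMSO) precedes a fluorescence read at 525 nm excitation, 598 nm emission; Hill-equation fitting yields concentration-response values.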

[5] = system: Nanoluciferase (engineered Oplophorus gracilirostris luciferase); assay: Primary Nanoluciferase (NLuc) qHTS assay for identification of artifact compounds. (AID 1845222); further: series mostly up to about 54 µM
Outline: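 Luminescence read-out of secreted NLuc in S16 cell conditioned medium (1:55); compounds tested with 15 min RT preincubation, then Nano-Glo substrate 1:100, 5 min. % inhibition vs no-enzyme and DMSO controls, 4-parameter Hill fit.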

[6] = Primary redox qHTS assay for identification of artifact compounds. (AID 1845223)
Outline: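 Redox-cycling detection via DTT (250 uM final) oxidation coupled to Amplex Red (25 uM)/HRP (250 mU/mL) in HBSS. 15 min preincubation plus 30 min after DTT, room temperature. Ex/Em 525/598 nm; 4-parameter Hill fit against DMSO and 10 uM DA3003.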

Chain of Glutathione peroxidase 1 (Homo sapiens) (P07203 whole entry, looked up): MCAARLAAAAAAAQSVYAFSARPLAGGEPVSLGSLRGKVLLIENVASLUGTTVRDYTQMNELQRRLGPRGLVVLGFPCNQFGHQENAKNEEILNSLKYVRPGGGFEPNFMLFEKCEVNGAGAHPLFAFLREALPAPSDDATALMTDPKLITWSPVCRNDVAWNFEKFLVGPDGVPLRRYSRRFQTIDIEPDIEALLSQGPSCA
Chain of Phospholipid hydroperoxide glutathione peroxidase GPX4 (Homo sapiens) (P36969 whole entry, looked up): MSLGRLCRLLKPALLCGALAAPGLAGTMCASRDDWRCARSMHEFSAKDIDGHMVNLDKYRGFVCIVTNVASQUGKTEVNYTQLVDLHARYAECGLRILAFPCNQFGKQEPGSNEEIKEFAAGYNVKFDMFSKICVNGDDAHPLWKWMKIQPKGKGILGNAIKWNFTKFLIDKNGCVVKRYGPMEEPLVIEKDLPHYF

| SMILES | Potency [1] | Potency [2] | Potency [3] | Potency [4] | Potency [5] | Potency [6] | outcome [1] | activity change, negative = inhibition [2] | outcome [3] | activity change, negative = thiol reactive [4] | activity, negative = inhibition [5] | redox activity (% of DA3003) [6] |
| --- | --- | --- | --- | --- | --- | --- | --- | --- | --- | --- | --- | --- |
| C=CC1(C)CC(O)C2(CCC3C(C)(C(=O)O)CCCC3(C)C2=O)C1 (centres undefined) | inactive | inactive | inactive | inactive | inactive | inactive |  |  |  |  |  |  |
| CC(C)(C)c1cc(CN2CCN(CC(O)c3ccc(Cl)cc3)CC2)cc(C(C)(C)C)c1O (centres undefined) | inactive | inactive | inactive | inactive | inactive | inactive |  |  |  |  |  |  |
| CC[C@H]1OC(=O)[C@H](C)[C@@H](OC2C[C@@](C)(OC)[C@@H](O)[C@H](C)O2)[C@H](C)[C@@H](OC2O[C@H](C)C[C@H](NC)[C@H]2O)[C@](C)(O)C[C@@H](C)CN(C)[C@H](C)[C@@H](O)[C@]1(C)O (some centres undefined) | inactive | inactive | inactive | inactive | inactive | inactive |  |  |  |  |  |  |
| CC1CCC2C(C)(C)C(O)CCC2(C)C12Cc1c(O)cc3c(c1O2)C(N)=NC3 (centres undefined) | inactive | inactive | inactive | inactive | inactive | inactive |  |  |  |  |  |  |
| COC(=O)C1=CO[C@@H](O[C@@H]2O[C@H](CO)[C@@H](O)[C@H](O)[C@H]2O)[C@@H]2[C@@H](C)[C@@H](O)C[C@H]12 | inactive | inactive | inactive | inactive | inactive | inactive |  |  |  |  |  |  |
| C[C@@H]1O[C@@H](O[C@@H]2[C@@H](O)[C@H](O[C@@H]3[C@@H](O)[C@@H](O)[C@H](O[C@H]4[C@H](OC(=O)[C@]56CCC(C)(C)C[C@H]5C5=CCC7[C@@]8(C)C[C@H](O)[C@H](O[C@@H]9O[C@@H](C)[C@H](O)[C@@H](O)[C@H]9O)[C@@](C)(CO)C8CC[C@@]7(C)[C@]5(C)C[C@H]6O)O[C@H](C)[C@H](O)[C@@H]4O)O[C@H]3C)OC[C@H]2O)[C@H](O)[C@H](O)[C@H]1O (some centres undefined) |  |  |  |  |  |  | inactive [at 9.52 µM] | 0.486% [at 9.73 µM] | inactive [at 11.6 µM] | 292% [at 11.5 µM] | 4.95% [at 11.6 µM] | 10.9% [at 11.5 µM] |
| CC(=O)OC(CSC1CCC(=O)OC(C)CCC(=O)C1)C(=O)O (centres undefined) | inactive | inactive | inactive | inactive | inactive | inactive |  |  |  |  |  |  |
| CC(=O)OC[C@@]12[C@@H](OC(C)=O)C[C@@H](C)[C@](C)([C@@H]3C[C@H]4C=CO[C@H]4O3)[C@H]1CCC[C@]21CO1 | inactive | inactive | inactive | inactive | inactive | inactive |  |  |  |  |  |  |
| CC(C)(O)c1ccc2c(c1)C(=O)CC1[C@](C)(CO)CCC[C@]21C (some centres undefined) | inactive | inactive | inactive | 13.1 µM (active) | inactive | inactive |  |  |  |  |  |  |
